In PMC5700166:

Assays:
Assay in all cases: protein-binding microarray (PBM); PBM: ~300 nM protein, 6 mM HEPES pH 7.8, 80 mM KCl, 0.5 mM EDTA, 0.5 mM EGTA, 6% glycerol, 35 ng/ul poly-dIdC, 1% milk, 1 h, room temperature; Ap Aiptasia and Nv Nematostella (sea anemones) / Co Capsaspora / Aq Amphimedon (sponge) / Dm Drosophila / Hu human; RHD is the Rel homology domain; high values mean tight binding
Conditions in all cases: dsDNA, one strand shown
[1] = target: T1, GST-Ap-NF-kB RHD (Exaiptasia pallida (Aiptasia), UniProt A0A913YAJ5 2-422)
T1 sequence: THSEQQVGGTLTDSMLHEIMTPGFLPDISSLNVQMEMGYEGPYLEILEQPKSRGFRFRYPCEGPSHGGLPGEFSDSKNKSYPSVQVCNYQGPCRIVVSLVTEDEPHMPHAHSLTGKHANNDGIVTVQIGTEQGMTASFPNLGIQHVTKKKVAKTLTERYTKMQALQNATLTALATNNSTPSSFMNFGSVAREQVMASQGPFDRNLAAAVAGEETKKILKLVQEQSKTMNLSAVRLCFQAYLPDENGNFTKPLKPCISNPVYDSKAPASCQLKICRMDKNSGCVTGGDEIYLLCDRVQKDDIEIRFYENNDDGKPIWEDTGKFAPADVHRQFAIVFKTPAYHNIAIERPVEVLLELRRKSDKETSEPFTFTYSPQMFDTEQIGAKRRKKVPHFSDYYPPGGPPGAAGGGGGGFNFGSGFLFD

[2] = target: T2, GST-Nv-NF-kB (Cys allele) (Nematostella vectensis, UniProt E5G601 2-411)
T2 sequence: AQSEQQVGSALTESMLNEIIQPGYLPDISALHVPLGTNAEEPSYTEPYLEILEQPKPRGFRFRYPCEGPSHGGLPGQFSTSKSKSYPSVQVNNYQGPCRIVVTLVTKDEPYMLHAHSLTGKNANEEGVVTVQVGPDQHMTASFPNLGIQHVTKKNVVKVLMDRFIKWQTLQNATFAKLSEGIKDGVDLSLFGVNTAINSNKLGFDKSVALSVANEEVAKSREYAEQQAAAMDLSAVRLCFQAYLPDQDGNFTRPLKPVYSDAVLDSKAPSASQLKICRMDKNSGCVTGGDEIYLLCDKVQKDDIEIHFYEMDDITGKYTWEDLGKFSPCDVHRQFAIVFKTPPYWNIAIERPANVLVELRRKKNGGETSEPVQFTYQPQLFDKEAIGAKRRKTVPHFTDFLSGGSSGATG

[3] = target: T3, GST-Co-NF-kB (Capsaspora owczarzaki, UniProt F1ARL5 200-546)
T3 sequence: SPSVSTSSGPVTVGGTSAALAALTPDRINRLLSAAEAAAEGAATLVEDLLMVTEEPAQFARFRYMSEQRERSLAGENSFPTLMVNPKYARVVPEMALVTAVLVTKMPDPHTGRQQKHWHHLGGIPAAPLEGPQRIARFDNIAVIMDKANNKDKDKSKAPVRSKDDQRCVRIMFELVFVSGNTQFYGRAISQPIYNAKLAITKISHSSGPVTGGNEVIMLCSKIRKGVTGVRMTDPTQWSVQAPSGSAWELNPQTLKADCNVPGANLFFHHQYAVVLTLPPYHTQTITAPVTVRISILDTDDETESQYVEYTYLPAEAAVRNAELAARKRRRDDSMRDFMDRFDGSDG

[4] = target: T4, GST-Dm-Relish (Drosophila melanogaster, UniProt Q94527 99-473)
T4 sequence: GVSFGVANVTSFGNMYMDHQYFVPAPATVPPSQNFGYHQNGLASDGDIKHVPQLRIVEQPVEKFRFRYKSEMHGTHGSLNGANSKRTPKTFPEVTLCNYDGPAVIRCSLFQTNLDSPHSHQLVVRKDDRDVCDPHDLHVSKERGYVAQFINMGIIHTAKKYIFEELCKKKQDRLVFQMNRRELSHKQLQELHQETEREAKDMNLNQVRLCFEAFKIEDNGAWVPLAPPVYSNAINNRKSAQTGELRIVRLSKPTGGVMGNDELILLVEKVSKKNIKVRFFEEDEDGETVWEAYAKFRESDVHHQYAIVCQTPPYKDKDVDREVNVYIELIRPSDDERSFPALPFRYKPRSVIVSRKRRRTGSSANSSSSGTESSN

[5] = target: T5, GST-Aq-NF-kB (Amphimedon queenslandica, UniProt A9Y5G7 2-389)
T5 sequence: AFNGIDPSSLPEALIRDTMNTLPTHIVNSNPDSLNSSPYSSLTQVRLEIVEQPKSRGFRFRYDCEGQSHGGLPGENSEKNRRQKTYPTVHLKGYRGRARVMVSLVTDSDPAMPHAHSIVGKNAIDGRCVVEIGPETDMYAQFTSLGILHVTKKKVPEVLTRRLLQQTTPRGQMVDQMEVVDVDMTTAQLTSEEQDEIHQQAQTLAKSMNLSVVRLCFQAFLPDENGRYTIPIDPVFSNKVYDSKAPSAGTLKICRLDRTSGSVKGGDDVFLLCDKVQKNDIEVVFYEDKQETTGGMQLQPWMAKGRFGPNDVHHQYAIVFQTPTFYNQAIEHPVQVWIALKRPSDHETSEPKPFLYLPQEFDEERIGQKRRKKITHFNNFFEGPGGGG

[6] = target: GST-Hu-p50 (Homo sapiens, UniProt P19838 7-356)
GST-Hu-p50, sequence (P19838 7-356): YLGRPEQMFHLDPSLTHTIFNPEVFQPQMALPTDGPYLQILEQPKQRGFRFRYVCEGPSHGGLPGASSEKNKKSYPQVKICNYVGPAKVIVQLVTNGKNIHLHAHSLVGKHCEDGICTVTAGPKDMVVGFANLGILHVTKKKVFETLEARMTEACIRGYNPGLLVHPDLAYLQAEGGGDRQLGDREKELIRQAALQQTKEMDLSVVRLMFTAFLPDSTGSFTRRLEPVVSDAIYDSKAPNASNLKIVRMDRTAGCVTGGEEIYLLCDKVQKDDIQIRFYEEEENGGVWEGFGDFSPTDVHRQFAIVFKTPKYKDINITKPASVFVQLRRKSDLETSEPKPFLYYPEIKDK

Work on “CCGATTAACATCAGGAACTCCCCTGATGTTAATCGGGTCTTGATTCGCTTGACGCTGCTG” yielded a binding signal [1] of 8.99 z-score, a binding signal [2] of 7.4 z-score and a binding signal [3] of 3.87 z-score. The binding signal [4] was 7.91 z-score, the binding signal [5] was 8.17 z-score and the binding signal [6] was 5.57 z-score.
“CCGATTAACATCACCCCGCCCCCTGATGTTAATCGGGTCTTGATTCGCTTGACGCTGCTG” gave a binding signal [1] of 4.32 z-score, a binding signal [2] of 3.28 z-score and a binding signal [3] of 3.91 z-score. It also gave a binding signal [4] of 4.16 z-score, a binding signal [5] of 4.28 z-score and a binding signal [6] of 4.24 z-score.
“CCGATTAACATCAAGGGGGGTTATGATGTTAATCGGGTCTTGATTCGCTTGACGCTGCTG” gave a binding signal [1] of 5.81 z-score, a binding signal [2] of 4.63 z-score and a binding signal [3] of 3.05 z-score. For the same sequence, the binding signal [4] was 7.12 z-score, the binding signal [5] was 5.77 z-score and the binding signal [6] was 5.59 z-score.
“CCGATTAACATCAGGGCTCCCCATGATGTTAATCGGGTCTTGATTCGCTTGACGCTGCTG” gave a binding signal [1] of 2.59 z-score, a binding signal [2] of 1.32 z-score and a binding signal [3] of 2.03 z-score. For the same sequence, the binding signal [4] was 3.88 z-score, the binding signal [5] was 2.46 z-score and the binding signal [6] was 1.51 z-score.
Sequence “CCGATTAACATCAGGGGATATACTGATGTTAATCGGGTCTTGATTCGCTTGACGCTGCTG” has a binding signal [1] of 5.2 z-score, a binding signal [2] of 4.91 z-score and a binding signal [3] of 3.57 z-score. For the same sequence, the binding signal [4] was 7.81 z-score, the binding signal [5] was 4.48 z-score and the binding signal [6] was 4.04 z-score.
In the case of “CCGATTAACATCAAAAATTCACCTGATGTTAATCGGGTCTTGATTCGCTTGACGCTGCTG”, the binding signal [1] is reported as 1.56 z-score, the binding signal [2] is reported as 2.59 z-score and the binding signal [3] is reported as 1.24 z-score. The binding signal [4] was 5.78 z-score, the binding signal [5] was 2.74 z-score and the binding signal [6] was 4 z-score.
With “CCGATTAACATCAGAAATTACCCTGATGTTAATCGGGTCTTGATTCGCTTGACGCTGCTG” the binding signal [1] was 3.88 z-score, the binding signal [2] was 6.24 z-score and the binding signal [3] was 2.87 z-score. For the same sequence, the binding signal [4] was 4.39 z-score, the binding signal [5] was 5.95 z-score and the binding signal [6] was 4.72 z-score.
“CCGATTAACATCAGAACATCCCCTGATGTTAATCGGGTCTTGATTCGCTTGACGCTGCTG” was tested, and the binding signal [1] was 6.05 z-score, the binding signal [2] was 6.64 z-score and the binding signal [3] was 3.09 z-score. For the same sequence, the binding signal [4] was 6.69 z-score, the binding signal [5] was 5.97 z-score and the binding signal [6] was 5.45 z-score.
“CCGATTAACATCAACAACCCCCCTGATGTTAATCGGGTCTTGATTCGCTTGACGCTGCTG” showed a binding signal [1] of 6.24 z-score, a binding signal [2] of 4.31 z-score and a binding signal [3] of 4.22 z-score. The binding signal [4] was 6.01 z-score, the binding signal [5] was 5.18 z-score and the binding signal [6] was 5.38 z-score.
In the case of “CCGATTAACATCAGAAAGTTCCCTGATGTTAATCGGGTCTTGATTCGCTTGACGCTGCTG”, the binding signal [1] is reported as 4.17 z-score, the binding signal [2] is reported as 4.74 z-score and the binding signal [3] is reported as 3.54 z-score. It also gave a binding signal [4] of 6.32 z-score, a binding signal [5] of 5.8 z-score and a binding signal [6] of 4.18 z-score.
In the case of “CCGATTAACATCAGACAACCCCCTGATGTTAATCGGGTCTTGATTCGCTTGACGCTGCTG”, the binding signal [1] is reported as 5.23 z-score, the binding signal [2] is reported as 4.47 z-score and the binding signal [3] is reported as 1.95 z-score. The binding signal [4] was 5.15 z-score, the binding signal [5] was 4.98 z-score and the binding signal [6] was 5.28 z-score.
“CCGATTAACATCACTAATCCCCCTGATGTTAATCGGGTCTTGATTCGCTTGACGCTGCTG” showed a binding signal [1] of 6.44 z-score, a binding signal [2] of 5.78 z-score and a binding signal [3] of 5.81 z-score. For the same sequence, the binding signal [4] was 5.13 z-score, the binding signal [5] was 4.99 z-score and the binding signal [6] was 6.23 z-score.
